Source: PubChem BioAssay (National Center for Advancing Translational Sciences (NCATS))
Rows were chosen to be rich in hits. Some 17% of all compounds tested hit in one or more screens of this group.
HT1080-NT tox: qHTS for induction of synthetic lethality in tumor cells producing 2HG: qHTS for the HT-1080-NT fibrosarcoma cell line. HT-1080-NT fibrosarcoma viability, CellTiter-Glo ATP luminescence, 48 h. Potency, µM (top dose mostly 46.1 µM), inactives show top-dose activity, negative = less viability, most hits filed as cytotoxic. actives 1.6% (n = 360,000). AID 686970, 2013;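 further: NT is the 2HG producing partner of a matched IDH1 knockdown line; 0% = DMSO-treated cells and -100% = media-only wells without cells; nearly all actives have a fitted effect of over 55% in size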
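A 48-hour cytotoxicity screen used HT-1080-NT cells plated 2 hours before compound delivery. ATP-based CellTiter-Glo luminescence measured viability, normalized to DMSO and no-cell controls.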
HT1080 IDH1KD tx: qHTS for induction of synthetic lethality in tumor cells producing 2HG: qHTS for the HT-1080-IDH1KD cell line. HT-1080 IDH1 knockdown viability, ATP luminescence, 48 h. Potency, µM (top dose mostly 46.1 µM), inactives show top-dose activity, negative = toxicity, actives largely listed as cytotoxic. actives 2% (n = 360,000);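 further: 0% = DMSO wells and -100% = cell-free medium wells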
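Viability of IDH1-knockdown HT-1080 fibrosarcoma cells was assessed by CellTiter-Glo after 48 h at 37 °C with titrated compound; concentration-effect curves were classified by fit quality and response size.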
DT40 TDP1 CPT: qHTS for Inhibitors of human tyrosyl-DNA phosphodiesterase 1 (TDP1): qHTS in cells in presence of CPT | chicken DT40 Tdp1-/-;hTDP1 cells + 20 nM CPT, ATP luminescence, 48 h | Potency, µM (titrated, usually from 46.2 µM), without a hit: top-dose activity change, negative = growth inhibition, usual class: inhibitors | actives 12% (n = 420,000); further: on the % scale 0 is the no-effect control and ±100 the full control effect; nearly all actives have a fitted effect of over 55% in size
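Chicken DT40 Tdp1-/- cells complemented with human TDP1, 400 cells/well, exposed to compounds plus 20 nM camptothecin for at least 48 h at 37 C; viability read as ATP content by CellTiter-Glo luminescence.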
HepG2 tox: qHTS for Inhibitors of TGF-b: Cytotox Counterscreen | HepG2 CAGA-GFP viability, ATP luminescence, 18 h | Potency, µM (doses to about 46.1 µM), for the others: at the top dose activity change, negative = cytotoxicity, usual class: cytotoxic | actives 0.76% (n = 410,000)
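CellTiter-Glo luminescence gave cytotoxicity after 18 hours at 37 degrees C. The cells were HepG2 CAGA-GFP in 1% FBS DMEM, stimulated with 500 pg/mL TGF-beta after compound addition. %Activity was normalised to no-cell wells (complete cell-killing) and DMSO (no toxicity), and curves were fitted and classified.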
DT40 TDP1 no CPT: qHTS for Inhibitors of human tyrosyl-DNA phosphodiesterase 1 (TDP1): qHTS in cells in absence of CPT | DT40 Tdp1-/- hTDP1 cells, no CPT, ATP luminescence, 48 h | Potency, µM (doses to about 46.2 µM), for the others: at the highest dose activity change, negative = growth inhibition, most hits filed as inhibitors | actives 15% (n = 420,000); further: on the % scale 0 is the no-effect control and ±100 the full control effect; nearly all actives have a fitted effect of over 55% in size
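Growth kinetics read by CellTiter-Glo luminescence after ≥48 hr at 37 °C. Cells: DT40 Tdp1-/- stably carrying human TDP1, 400 per well, compound exposure in the absence of CPT (DMSO vehicle).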
TGFb inhibitor: qHTS for Inhibitors of TGF-b; HepG2 CAGA-GFP TGF-b/SMAD3 reporter, GFP fluorescence, 18 h; TGF-beta stimulated, 500 pg/mL final; Potency, µM (titrated, usually from 46.1 µM), for inactives: at the highest dose activity, negative = inhibition, usual class: inhibitors; actives 1.2% (n = 410,000); AID 588855, 2011; further: on the % scale 0 is the no-effect control and ±100 the full control effect; nearly all actives have a fitted effect of over 65% in size
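Read-out: total well GFP (ex488/em500-530) summed from mean per-cell fluorescence. Cells: HEPG2 CAGA-GFP, 1% FBS DMEM, 18 h at 37 degrees C with 500 pg/mL final TGF-beta. Unstimulated wells served as the full-inhibition control; stimulated DMSO wells = 0%.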
An asterisk follows results filed as active; ? = inconclusive; nt = not tested or not shown; [ ] = dose if it differs, or a comment. The call rests on the fitted dose curve; in most records, active means well fitted curve in the direction sought with a large enough effect; inconclusive means small, poorly fitted or top-dose-only effect, or another doubt; inactive means no such curve, though single readings can be large; an effect the other way counts as inactive or inconclusive. Potency means the concentration at half of the fitted maximal effect.

SMILES | HT1080-NT tox | HT1080 IDH1KD tx | DT40 TDP1 CPT | HepG2 tox | DT40 TDP1 no CPT | TGFb inhibitor
O=c1[nH]cnc2sc(-c3ccccc3)cc12 | -14% | 2%[9.24 µM] | -25% | -8% | -12% | 19%
CN(Cc1ccccc1)C(=O)c1[nH]cnc1C(=O)N[C@@H](CCCCNC(=O)OC(C)(C)C)C(=O)OC(C)(C)C | -2% | -6% | 16µM* | -18% | ? | 8%
O=C(NCCCN1CCN(c2ccccc2F)CC1)c1cc2c(Cl)nc3ccccc3c2s1 | nt | nt | 16µM* | -4% | 15µM* | 0%
COc1cc(C(=O)Nc2ccc(S(=O)(=O)Nc3ncccn3)cc2)c([N+](=O)[O-])cc1OC | 18% | 3% | 3% | -2% | -3% | -8%
Cc1nc(N2CCN(S(=O)(=O)c3ccccc3C#N)CC2)c2c(-c3cccs3)csc2n1 | -2% | -13% | ? | -54% | 21µM* | ?
O=C(Cc1ccccc1)NCc1n[nH]c(=S)n1-c1ccc(Br)cc1 | -7% | 0% | ? | -21% | ? | 14%
CCOC(=O)N1CCN(c2ccc([N+](=O)[O-])cc2)CC1 | -1% | 1% | ? | 9% | ? | 9%
CCCCn1c(N)c(N(CC(C)C)C(=O)C(C)SCc2nc3sc(C)c(C)c3c(=O)[nH]2)c(=O)[nH]c1=O (stereo not drawn) | 0% | 0% | -9% | -3% | ? | 17%
COc1ccccc1CCNC(C)CCc1ccc(O)cc1 (stereo not drawn) | 5% | -1% | ? | -23% | -20% | 16%
Cc1cc2[nH]c(=O)c(=O)[nH]c2cc1S(=O)(=O)Nc1cccc(F)c1 | -4% | 0% | 9% | -4% | -10% | 2%
COC(=O)CS(=O)(=O)c1nnc([C@H](Cc2ccccc2)NC(=O)OC(C)(C)C)o1 | ? | ? | 1.5µM* | -111% | 1.6µM* | ?
O=C(NCCc1ccccc1)C(=O)NCCC1CCCCN1S(=O)(=O)c1cccs1 (stereo not drawn) | -8% | -2% | ? | -23% | ? | -7%
CCOC(=O)c1c(N)sc(C(=O)OCCOC)c1C | -4% | -18% | -12% | 8% | ? | -23%
CC(C)(C)CC(C)(C)c1ccc(OCCO)cc1 | nt | nt | 8.4µM* | nt | 11µM* | nt
O=C(Nc1ccsc1C(=O)N1CCCC1)c1ccccc1 | 9% | 0% | 16µM* | -4% | 21µM* | -2%
c1ccc2nc(-c3cc4ccccc4s3)ccc2c1 | nt | nt | -29% | -13% | -26% | -2%
O=S1(=O)CCO[C@H]2Cc3ccccc3[C@H]2N1Cc1cccc(Cl)c1 | 9% | -5% | ? | -19% | 18µM* | ?
O=C(NCc1ccccc1)C(c1ccccc1F)n1c(=O)c(-c2ccco2)nc2ccccc21 (stereo not drawn) | -4% | 0% | ? | nt | 21µM* | nt
CC(=O)n1cc([C@@H]2C=C(C(=O)NCc3ccccc3)O[C@H](OCCCCO)C2)c2ccccc21 | 0% | -4% | ? | -10% | 18µM* | -29%
CC1CCCN(S(=O)(=O)c2ccc3oc(=O)ccc3c2)C1 (stereo not drawn) | -4% | 1% | -9% | 5% | 3% | 11%
CC1CCN(S(=O)(=O)N2CCC(C(=O)NC(C)c3ccccc3)CC2)CC1 (stereo not drawn) | 1% | -4% | 10µM* | -7% | ? | -7%
CCCCNC(=O)c1ccc2nc(-c3ccco3)c(-c3ccco3)nc2c1 | -11% | -1% | ? | -39% | ? | ?
